# Source: PubChem BioAssay (EPA / NIEHS)
# Inconclusive results are not listed. The source made the active and inactive calls. Rule for the calls, unless noted: active = hit-call score of the fitted dose curve at least 0.9, where 1 is the maximum; inconclusive = response in the unintended direction; inactive = score below 0.9.
# Experiments:
# [1] = molecular target: Agonist Androgen Response Element (ARE), AR (gene 367) (UniProt P10275); experiment: OT_AR_ARELUC_AG_1440: Odyssey Thera (OT) 24-hour CHO-K1 Luciferase Assay for Agonist Androgen Response Element (ARE) (AID 2283379)
# Chain of Agonist Androgen Response Element (ARE), AR (gene 367) (P10275 whole entry, looked up): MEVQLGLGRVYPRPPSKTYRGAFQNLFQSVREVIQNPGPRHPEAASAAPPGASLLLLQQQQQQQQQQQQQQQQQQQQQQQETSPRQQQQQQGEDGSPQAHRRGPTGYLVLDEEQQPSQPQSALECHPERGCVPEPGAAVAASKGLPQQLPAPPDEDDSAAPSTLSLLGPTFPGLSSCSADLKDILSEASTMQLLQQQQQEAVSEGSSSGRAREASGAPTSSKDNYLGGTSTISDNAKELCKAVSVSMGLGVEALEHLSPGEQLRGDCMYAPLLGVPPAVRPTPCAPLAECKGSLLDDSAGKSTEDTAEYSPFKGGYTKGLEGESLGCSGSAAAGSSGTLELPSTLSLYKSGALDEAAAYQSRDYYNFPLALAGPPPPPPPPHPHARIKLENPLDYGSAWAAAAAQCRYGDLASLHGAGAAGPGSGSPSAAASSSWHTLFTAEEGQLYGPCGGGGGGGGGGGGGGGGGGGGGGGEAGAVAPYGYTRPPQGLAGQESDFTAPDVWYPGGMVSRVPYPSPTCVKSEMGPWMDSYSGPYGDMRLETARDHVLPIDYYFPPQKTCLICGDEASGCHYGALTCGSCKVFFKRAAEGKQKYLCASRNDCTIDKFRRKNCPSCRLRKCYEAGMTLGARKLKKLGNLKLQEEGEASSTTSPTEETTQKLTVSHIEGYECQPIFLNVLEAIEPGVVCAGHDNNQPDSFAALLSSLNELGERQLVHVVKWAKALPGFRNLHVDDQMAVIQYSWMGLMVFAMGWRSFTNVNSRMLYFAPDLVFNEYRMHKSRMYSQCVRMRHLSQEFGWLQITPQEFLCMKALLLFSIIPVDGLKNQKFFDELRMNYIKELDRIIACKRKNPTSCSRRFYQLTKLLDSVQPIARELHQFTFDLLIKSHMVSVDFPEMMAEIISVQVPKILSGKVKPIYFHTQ
# Procedure, shortened: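 Agonist mode, 24 h exposure in CHO-K1 ARE-luciferase cells; values reflect luminescence induction over vehicle.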
# [2] = molecular target: Estrogen receptor (Homo sapiens) (UniProt P03372); experiment: OT_ERa_GFPERaERE_0480: Odyssey Thera (OT) 8-hour HeLa Transcription Induction Assay for Estrogen Receptor (AID 2283381; active = hit-call score of the fitted dose curve at least 0.9, where 1 is the maximum; inactive = score below 0.9)
# Chain of Estrogen receptor (Homo sapiens) (P03372 whole entry, looked up): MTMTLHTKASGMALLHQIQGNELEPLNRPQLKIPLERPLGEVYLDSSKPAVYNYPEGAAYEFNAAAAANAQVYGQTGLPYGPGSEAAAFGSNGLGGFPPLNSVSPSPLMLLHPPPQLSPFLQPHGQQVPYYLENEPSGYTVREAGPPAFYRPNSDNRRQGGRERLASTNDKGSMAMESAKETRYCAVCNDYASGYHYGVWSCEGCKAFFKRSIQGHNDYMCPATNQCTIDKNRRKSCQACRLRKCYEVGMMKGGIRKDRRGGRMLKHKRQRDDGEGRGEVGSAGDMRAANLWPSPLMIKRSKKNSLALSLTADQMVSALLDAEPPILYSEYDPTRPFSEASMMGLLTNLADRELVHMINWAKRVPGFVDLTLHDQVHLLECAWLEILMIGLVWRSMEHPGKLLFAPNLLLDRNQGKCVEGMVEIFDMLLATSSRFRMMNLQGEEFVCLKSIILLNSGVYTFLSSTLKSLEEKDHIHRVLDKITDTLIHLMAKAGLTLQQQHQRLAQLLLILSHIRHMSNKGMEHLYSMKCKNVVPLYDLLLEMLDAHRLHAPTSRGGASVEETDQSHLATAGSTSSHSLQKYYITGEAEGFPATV
# Procedure, shortened: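 Cells (HeLa) receive compound; after 8 h, reporter fluorescence is imaged and quantified by high-content analysis. Gain-of-signal relative to DMSO gives the endpoint.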
# [3] = molecular target: Estrogen receptor (Homo sapiens) (UniProt P03372); experiment: OT_ERa_GFPERaERE_0120: Odyssey Thera (OT) 2-hour HeLa Transcription Induction Assay for Estrogen Receptor (AID 2283382)
# Procedure, shortened: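 Measures ESR1 pathway reporter gain-of-signal in HeLa cells after a 2-hour treatment, detected as fluorescent protein induction by microscopy, DMSO as baseline.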
# [4] = molecular target: Bile acid receptor (Homo sapiens) (UniProt Q96RI1); experiment: OT_FXR_FXRSRC1_0480: Odyssey Thera (OT) 8-hour HEK293T Protein-Complementation Assay for Farnesoid X receptor/SRC-1 Co-activator (AID 2283383)
# Chain of Bile acid receptor (Homo sapiens) (Q96RI1 whole entry, looked up, the tested form may be a part): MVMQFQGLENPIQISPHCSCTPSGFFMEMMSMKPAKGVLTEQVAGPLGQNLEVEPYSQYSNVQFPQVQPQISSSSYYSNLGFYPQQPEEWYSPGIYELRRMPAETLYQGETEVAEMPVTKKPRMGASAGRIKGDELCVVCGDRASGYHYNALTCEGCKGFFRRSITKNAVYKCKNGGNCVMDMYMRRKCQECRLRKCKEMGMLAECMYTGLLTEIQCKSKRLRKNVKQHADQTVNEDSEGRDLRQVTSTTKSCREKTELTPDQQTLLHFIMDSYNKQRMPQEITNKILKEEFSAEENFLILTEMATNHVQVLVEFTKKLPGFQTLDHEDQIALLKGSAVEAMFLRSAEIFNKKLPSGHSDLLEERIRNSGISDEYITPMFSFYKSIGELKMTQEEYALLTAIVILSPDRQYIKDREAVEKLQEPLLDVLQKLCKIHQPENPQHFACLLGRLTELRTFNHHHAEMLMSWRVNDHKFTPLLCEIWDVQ
# Procedure, shortened: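 Co-activator recruitment to FXR was measured in living HEK293T cells, where interaction of the two fused partners restored an active fluorescent reporter. Signal gain after 8 h treatment was referenced to DMSO.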
# [5] = molecular target: Bile acid receptor (Homo sapiens) (UniProt Q96RI1); experiment: OT_FXR_FXRSRC1_1440: Odyssey Thera (OT) 24-hour HEK293T Protein-Complementation Assay for Farnesoid X receptor/SRC-1 Co-activator (AID 2283384)
# Procedure, shortened: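 Cell-based binding reporter: interaction of FXR with SRC-1 brings reporter fragments together, giving a fluorescence signal read 24 h after dosing of HEK293T cells.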
# [6] = molecular target: Estrogen receptor beta (Homo sapiens) (UniProt Q92731); experiment: OT_ER_ERbERb_1440: Odyssey Thera (OT) 24-hour HEK293T Protein-Complementation Assay for Estrogen Receptor-beta/-beta Homodimer (AID 2283380);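 note: fluorescence gain from ER beta LBD homodimer complementation read by laser scanning cytometry; scored as signal increase over DMSO baseline for both agonists and antagonists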
# Chain of Estrogen receptor beta (Homo sapiens) (Q92731 whole entry, looked up, the tested form may be a part): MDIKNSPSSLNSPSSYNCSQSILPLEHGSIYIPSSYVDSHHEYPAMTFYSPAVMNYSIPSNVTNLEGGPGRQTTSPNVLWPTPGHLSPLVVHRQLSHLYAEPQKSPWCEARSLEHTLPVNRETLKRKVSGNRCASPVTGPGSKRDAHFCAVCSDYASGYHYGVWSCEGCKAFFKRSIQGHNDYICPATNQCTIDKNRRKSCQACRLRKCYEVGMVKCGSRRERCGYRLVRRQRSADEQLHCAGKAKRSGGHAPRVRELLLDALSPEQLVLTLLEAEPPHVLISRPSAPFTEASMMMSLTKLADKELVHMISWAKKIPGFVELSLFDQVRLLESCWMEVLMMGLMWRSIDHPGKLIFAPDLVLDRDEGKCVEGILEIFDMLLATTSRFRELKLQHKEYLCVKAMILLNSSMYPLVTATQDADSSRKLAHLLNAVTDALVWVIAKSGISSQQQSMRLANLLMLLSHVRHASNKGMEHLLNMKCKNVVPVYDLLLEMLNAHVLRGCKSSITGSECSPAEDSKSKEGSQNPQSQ
# Procedure, shortened: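 Fluorescence increase, nuclear for agonists or whole-cell for antagonists, relative to DMSO vehicle, quantified by laser scanning cytometer after fixation and Draq5 staining. Readout from 24 h treatment of HEK293T cells carrying complementation-paired ER beta LBD (aa 310-547).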
Compound,outcome [1],outcome [2],outcome [3],AC50 [4],AC50 [5],outcome [6]
COc1cc2c(c(OC)c1OC)-c1ccc(OC)c(=O)cc1[C@@H](NC(C)=O)CC2,inactive,inactive,inactive,0.0869 µM (active),0.03 µM (active),–
NNC(=O)c1ccncc1,–,inactive,inactive,–,–,–
CCCCN1C(=O)[C@@H]([C@H](O)C2CCCCC2)NC(=O)C12CCN(Cc1ccc(Oc3ccc(C(=O)O)cc3)cc1)CC2,–,inactive,inactive,–,–,inactive
